Compounds without any hit were thinned out: in the full panel of roughly 83,000, 20% have a hit.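 48-hour exposure, single concentration, 96-well plates; percent growth endpoint where 0 means no net growth. Active: below 10.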 A number with no mark means an inactive call. Activity calls are given as the source filed them. *1 amine or outer side, *2 acyl side, *3 side chain or, on linkers, in order; H or OH if unused. Where a SMILES comes first, the peptide text is derived from it. Bridges are numbered along the chain shown (N, C = ends). Roman numbers before positions name the chains, in order. [ ]: non-standard residue; d: D form. Actinocin(1to9) = Cc1c2oc3c(C)ccc(C(=O)[*:2])c3nc-2c(C(=O)[*:1])c(N)c1=O; NMeV = CN[CH](C(=O)O)C(C)C; Sar = CNCC(=O)O

The subject of this assay is SK-MEL-2 melanoma. Put plainly: NCI-60 one-dose screen, 48 h (100 = growth as untreated, 0 = no growth, -100 = all killed). To be noted: 10 µM unless noted. As to the method:
Growth inhibition of the SK-MEL-2 human tumor cell line is measured as a screen for anti-cancer activity. Cells are grown in 96 well plates and exposed to the test compound for 48 hours. Compounds are tested at a single concentration, which is 10^-5 M for most compounds. The reported endpoint is percent growth (GI% or GIPRCNT), where numbers from 0 - 100% represent growth inhibition, and numbers from -100% - 0 represent cell death. For example, a value of 40 represents 60% growth inhibition. A value of 0 means no net growth occurred over the course of the experiment. A value of -40 indicates 40% of cells at the beginning of the experiment died by the end of the experiment. A value of -100 means all cells are dead at the end of the experiment.
NCI-60 Human Tumor Cell Lines Screen was performed using the standard one-dose NCI protocol, which is described in more detail at https://dtp.cancer.gov/discovery_development/nci-60/default.htm.
Compounds with GIPRCNT values below 10 were considered active. Activity score was based on GIPRCNT using the following formula: […]
Score is 0 for GIPRCNT values of 100 or above, 50 for GIPRCNT values of 0, and 100 for GIPRCNT values of -100.
In the case of `CC(=O)c1ccc2c(c1)CCc1ccccc1-2`, the growth was 110%.
As for `COc1cc(-c2ccc(-[n+]3nc(-c4ccc([N+](=O)[O-])cc4)nn3-c3ccc([N+](=O)[O-])cc3)c(OC)c2)ccc1-[n+]1nc(-c2ccc([N+](=O)[O-])cc2)nn1-c1ccc([N+](=O)[O-])cc1`, the growth was 1.62% (active).
For the molecule `NC(=S)N/N=C/c1ncccc1O`, the growth is 103%.
For the molecule `O=C1C=Cc2ccccc2/C1=C/c1nc(-c2ccccc2)oc1O`, the growth was 99.1%.
As to `O=C(Cc1nc2cc(Cl)c(Cl)cc2nc1CC(=O)c1cccnc1)c1cccnc1`, the growth is 113%.
As for `O=[N+]([O-])c1ccc(Oc2ccccc2Cl)c([N+](=O)[O-])c1`, the growth was 88.6%.
On to `O=C(O)c1cc2c(s1)C(=O)c1sccc1C2=O`, for which the growth is 15.5%.
Take `Clc1ccc(Cc2nc3ccccc3s2)cc1`: the growth is 110%.
Take `N#Cc1c2ccccc2nc2ccccc12`: the growth was 125%.
Consider `S=C=Nc1ccc(N2CCOCC2)cc1`, for which the growth was 97.8%.
Under `Nc1ccc(-c2ccc(N)c(S(=O)(=O)O)c2)cc1S(=O)(=O)O` stands 127%.
For the molecule `CN(C)CCSC1=Nc2ccc(Cl)cc2C(c2ccccc2Cl)N(C)C1` (stereo not given), the growth was 81.8%.
Under `O=C(Cc1nc2cc(Cl)c(Cl)cc2nc1CC(=O)c1ccccc1)c1ccccc1` stands 90.2%; under `CCCCCCCCCCCC[N+]1(CCCCCCCCCCCC)CCCC(C)C1` (stereo not given), -96.5% (active); under `Oc1ccccc1N=Cc1ccccc1`, 82.4%.
`CCC(C)C1NC(=O)C(NC(=O)c2c3nc4c(C(=O)NC5C(=O)NC(C(C)CC)C(=O)N6CCCC6C(=O)N(C)CC(=O)N(C)C(C(C)C)C(=O)OC5C)ccc(C)c4oc-3c(C)c(=O)c2N)C(C)OC(=O)C(C(C)C)N(C)C(=O)CN(C)C(=O)C2CCCN2C1=O` (stereo not given) (I: TIP[Sar][NMeV] / II: TIP[Sar][NMeV]; ester I:1-I:C, II:1-II:C; linker I:N-II:N via Actinocin(1to9); configuration not given here): the growth is -43.2% (active).
As to `CN(C)c1ccc(C(=C2C=CC(=[N+](C)C)C=C2)c2ccc(N(C)C)cc2)cc1`, the growth was -57.8% (active).
On to `OC(c1cc(C23CC4CC(CC(C4)C2)C3)nc2c(Cl)cc(Cl)cc12)C1CCCCN1` (stereo not given), for which the growth is -73.5% (active).
As to `CC(C)(C)c1ccc(CCO)cc1`, the growth is 92.3%.
As for `O/N=C1\c2ccccc2-c2ccc(F)cc21`, the growth was 97.5%.
Under `CCCCC(C=O)(C=C=C(C)C)CC` (stereo not given) stands 111%.
In the case of `O=C1C=CC(=O)N1c1ccc(O)cc1` it was 107%; in that of `COc1cc(NCc2ccc3nc(N)nc(N)c3c2C)cc(OC)c1OC` (tested in a mixture with another compound), 61.8%.
Consider `O=C(Cc1ccccc1)C(F)(F)F`, for which the growth was 107%.
On to `OC(c1cc2ccc(C(F)(F)F)cc2c2cc(C(F)(F)F)ccc12)C1CCCCN1` (stereo not given), for which the growth is -83.1% (active).
Turning to `CN=C(N)N/N=C(\C)c1ccc2c(c1)Cc1ccccc1-2`, the growth is -51.8% (active).
As for `C/C(=N/NC(N)=S)c1ccc(C)cc1`, the growth is 101%.
Under `COC1CC(C)C(OC)c2cc(O)cc(c2O)NC(=O)/C(C)=C/C=C\C(C)C(OC(N)=O)/C(C)=C\C(C)C1OC` (stereo not given) stands 39.4%; under `CC(C)c1ccc(C(=O)OC2CCCC2)cc1`, 105%.
In the case of `CCOc1ccc(Nc2nc3c(s2)C(=O)c2ccccc2C3=O)cc1` it was 101%; in that of `CC1(O)CCCCCC1`, 105%.
Under `O=C(CCl)N1c2ccccc2Sc2c1ccc1ccccc21` stands 82.7%.
For `COc1c(C)c2c(c(O)c1C/C=C(\C)CCC(=O)O)C(=O)OC2`, the growth was 43.8%.
Under `N#CCc1cccc2ccccc12` stands 95.1%; under `O=C(O)c1ccc2c(c1)C(=O)c1ccccc1C2=O`, 105%; under `COc1ccc(/C=C2/C(=O)ON=C2C)cc1`, 96%.
Under `Nc1cccc2cccc([N+](=O)[O-])c12` stands 98.3%; under `CC(C)(C)c1ccc(O)c(Br)c1`, 126%.
In the case of `CC1CC(C)(C)OB(OC(C)CC(C)(C)OB2OC(C)CC(C)(C)O2)O1` (stereo not given), the growth was 103%.
In the case of `Oc1c(Cl)cc(Cl)cc1C=NCC1CCC(CN=Cc2cc(Cl)cc(Cl)c2O)CC1` (stereo not given) it was 92.9%.

Values taken from PubChem BioAssay (NCI).
